The results in this text go back to paper PMC7862700, “An all-to-all approach to the identification of sequence-specific readers for epigenetic DNA modifications on cytosine”.

Assay in all cases: DAPPL (digital affinity profiling via proximity ligation, sequencing); 10 mM Tris-HCl pH 7.5, 50 mM NaCl, 1 mM DTT, 4% glycerol, room temperature, 30 min; GST-TFs on glutathione beads, 16-mer random dsDNA library, 0.1% formaldehyde crosslink after washing; high values mean tight binding
In one test the target is T1, FEV (Homo sapiens, UniProt Q99581 1-238).
T1 sequence: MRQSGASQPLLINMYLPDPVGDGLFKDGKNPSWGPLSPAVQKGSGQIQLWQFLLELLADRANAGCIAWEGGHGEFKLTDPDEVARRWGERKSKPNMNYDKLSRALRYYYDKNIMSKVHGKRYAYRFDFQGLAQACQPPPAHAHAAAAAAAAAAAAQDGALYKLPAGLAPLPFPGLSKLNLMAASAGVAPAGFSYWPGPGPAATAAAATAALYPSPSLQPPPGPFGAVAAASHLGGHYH
Conditions: protein: recombinant; tags: N-terminal GST; dsDNA, one strand shown. Put shortly: (§1)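 Human transcription factors were made in yeast as GST fusions, captured on glutathione beads and barcoded with DNA. With a tag-only sample included, the pool was incubated with 200 nmole of a random double-stranded 16-mer DNA library in Tris/NaCl/DTT/glycerol buffer at room temperature for 30 min, then crosslinked with 0.1% formaldehyde after washing, ligated by proximity, amplified and sequenced. For binding signal, each hexamer's read frequency for a factor is divided by its frequency for the tag-only sample.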

The target of another test is ETV5 (Homo sapiens, UniProt P41161 1-510). As to conditions: protein: recombinant; tags: N-terminal GST; dsDNA, one strand shown. A digest of the protocol:
as §1

The next test addresses HSF1 (Homo sapiens, UniProt Q00613 1-529). Conditions: protein: recombinant; tags: N-terminal GST; chain copies: 3; dsDNA, one strand shown. Put shortly: as §1
The next test deals with T2, SPIC (Homo sapiens, UniProt Q8N5J4 1-248).
T2 sequence: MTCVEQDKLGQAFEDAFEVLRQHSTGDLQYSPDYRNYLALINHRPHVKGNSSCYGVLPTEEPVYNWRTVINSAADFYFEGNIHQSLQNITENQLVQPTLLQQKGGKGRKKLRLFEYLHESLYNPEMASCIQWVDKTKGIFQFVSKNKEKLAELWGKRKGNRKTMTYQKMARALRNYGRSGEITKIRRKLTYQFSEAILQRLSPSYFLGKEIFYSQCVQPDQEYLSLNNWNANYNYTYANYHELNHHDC
Conditions: protein: recombinant; tags: N-terminal GST; dsDNA, one strand shown. A digest of the protocol:
as §1

For another test, the target named is ELF4 (Homo sapiens, UniProt Q99607 1-663). Conditions: protein: recombinant; tags: N-terminal GST; dsDNA, one strand shown. A digest of the protocol: as §1
In the next test the target is T3, ELK4 (Homo sapiens, UniProt P28324-2 1-405).
T3 sequence: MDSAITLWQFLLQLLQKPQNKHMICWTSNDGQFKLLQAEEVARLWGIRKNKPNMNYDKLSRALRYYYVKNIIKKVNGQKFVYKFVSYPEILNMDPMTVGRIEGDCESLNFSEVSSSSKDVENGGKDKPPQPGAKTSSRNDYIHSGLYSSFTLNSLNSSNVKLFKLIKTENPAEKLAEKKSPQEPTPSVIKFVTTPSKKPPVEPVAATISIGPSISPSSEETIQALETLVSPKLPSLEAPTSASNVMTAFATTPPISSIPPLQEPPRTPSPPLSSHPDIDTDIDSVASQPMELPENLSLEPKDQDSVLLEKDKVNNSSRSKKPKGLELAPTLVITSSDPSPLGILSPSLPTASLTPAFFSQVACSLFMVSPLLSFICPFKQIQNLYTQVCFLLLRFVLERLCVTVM
As to conditions: protein: recombinant; tags: N-terminal GST; dsDNA, one strand shown. Put shortly:
as §1

For a further test, the target named is T4, ETV2 (Homo sapiens, UniProt O00321 1-342).
T4 sequence: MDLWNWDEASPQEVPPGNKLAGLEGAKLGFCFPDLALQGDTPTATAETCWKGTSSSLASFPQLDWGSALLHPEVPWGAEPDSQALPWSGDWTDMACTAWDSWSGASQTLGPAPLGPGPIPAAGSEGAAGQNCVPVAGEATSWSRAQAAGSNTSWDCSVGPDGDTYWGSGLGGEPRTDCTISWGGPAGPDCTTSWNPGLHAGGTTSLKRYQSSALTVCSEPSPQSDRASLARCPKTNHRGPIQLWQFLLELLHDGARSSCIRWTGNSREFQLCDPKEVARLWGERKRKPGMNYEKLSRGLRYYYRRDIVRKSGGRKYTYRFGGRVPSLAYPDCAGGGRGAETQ
Conditions: protein: recombinant; tags: N-terminal GST; dsDNA, one strand shown. A digest of the protocol:
as §1

Another test concerns the target T5, ELF3 (Homo sapiens, UniProt P78545 1-371).
T5 sequence: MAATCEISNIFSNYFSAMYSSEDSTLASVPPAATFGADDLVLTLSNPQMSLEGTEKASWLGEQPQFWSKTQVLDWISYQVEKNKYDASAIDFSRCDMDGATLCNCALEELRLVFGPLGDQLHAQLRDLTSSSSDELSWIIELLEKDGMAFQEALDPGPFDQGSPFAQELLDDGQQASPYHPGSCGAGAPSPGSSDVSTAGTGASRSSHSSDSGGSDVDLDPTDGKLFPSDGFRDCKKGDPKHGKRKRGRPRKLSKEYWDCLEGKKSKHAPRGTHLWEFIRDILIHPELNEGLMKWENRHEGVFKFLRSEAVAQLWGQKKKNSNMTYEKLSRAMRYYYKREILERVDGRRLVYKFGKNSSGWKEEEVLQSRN
Conditions: protein: recombinant; tags: N-terminal GST; dsDNA, one strand shown. Put shortly: as §1

Another test concerns the target CRX (Homo sapiens, UniProt O43186 1-299). Conditions: protein: recombinant; tags: N-terminal GST; dsDNA, one strand shown. Put shortly:
as §1

In another test the target is ETV1 (Homo sapiens, UniProt P50549 1-477). Conditions: protein: recombinant; tags: N-terminal GST; dsDNA, one strand shown. Put shortly: as §1
Another test has as its target T6, ERF (Homo sapiens, UniProt P50548 1-548).
T6 sequence: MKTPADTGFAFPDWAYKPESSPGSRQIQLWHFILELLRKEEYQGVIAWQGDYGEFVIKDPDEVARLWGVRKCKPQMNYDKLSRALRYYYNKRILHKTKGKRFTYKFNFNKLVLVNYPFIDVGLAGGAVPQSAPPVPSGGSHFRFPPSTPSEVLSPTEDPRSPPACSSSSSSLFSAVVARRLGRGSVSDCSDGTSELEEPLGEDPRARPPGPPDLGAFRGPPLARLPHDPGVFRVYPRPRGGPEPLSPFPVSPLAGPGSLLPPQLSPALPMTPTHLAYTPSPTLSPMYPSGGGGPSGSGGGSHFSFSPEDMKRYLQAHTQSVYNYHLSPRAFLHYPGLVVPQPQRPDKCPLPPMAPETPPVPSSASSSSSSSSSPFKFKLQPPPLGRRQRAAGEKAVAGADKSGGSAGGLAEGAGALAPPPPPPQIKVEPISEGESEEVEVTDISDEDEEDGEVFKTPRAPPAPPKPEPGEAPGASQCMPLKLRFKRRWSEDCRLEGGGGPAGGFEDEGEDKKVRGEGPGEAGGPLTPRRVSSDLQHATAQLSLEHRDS
Conditions: protein: recombinant; tags: N-terminal GST; dsDNA, one strand shown. A digest of the protocol: as §1

In another test the target is T7, ETV3L (Homo sapiens, UniProt Q6ZN32 1-361).
T7 sequence: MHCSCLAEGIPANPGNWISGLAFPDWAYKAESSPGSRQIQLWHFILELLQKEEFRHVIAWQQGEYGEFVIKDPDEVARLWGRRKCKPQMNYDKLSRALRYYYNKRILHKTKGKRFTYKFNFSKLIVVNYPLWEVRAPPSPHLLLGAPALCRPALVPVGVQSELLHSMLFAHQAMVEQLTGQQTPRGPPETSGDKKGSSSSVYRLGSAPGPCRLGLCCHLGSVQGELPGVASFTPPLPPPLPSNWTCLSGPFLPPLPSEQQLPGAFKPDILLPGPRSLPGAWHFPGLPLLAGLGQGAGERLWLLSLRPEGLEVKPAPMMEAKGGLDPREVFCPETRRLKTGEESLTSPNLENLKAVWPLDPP
Conditions: protein: recombinant; tags: N-terminal GST; dsDNA, one strand shown. A digest of the protocol:
as §1

A further test has as its target T8, ETS2 (Homo sapiens, UniProt P15036 1-469).
T8 sequence: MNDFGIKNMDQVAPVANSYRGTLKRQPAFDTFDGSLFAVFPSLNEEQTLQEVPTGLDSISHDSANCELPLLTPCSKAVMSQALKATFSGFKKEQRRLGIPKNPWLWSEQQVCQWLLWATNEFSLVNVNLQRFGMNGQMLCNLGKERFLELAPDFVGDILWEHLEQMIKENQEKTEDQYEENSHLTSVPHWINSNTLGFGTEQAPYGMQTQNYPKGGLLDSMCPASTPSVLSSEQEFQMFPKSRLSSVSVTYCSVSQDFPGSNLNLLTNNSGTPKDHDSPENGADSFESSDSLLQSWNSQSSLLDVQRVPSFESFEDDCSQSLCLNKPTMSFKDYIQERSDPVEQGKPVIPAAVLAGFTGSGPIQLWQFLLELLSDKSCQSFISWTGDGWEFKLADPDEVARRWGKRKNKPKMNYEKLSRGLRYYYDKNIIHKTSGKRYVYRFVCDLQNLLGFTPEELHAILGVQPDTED
As to conditions: protein: recombinant; tags: N-terminal GST; dsDNA, one strand shown. A digest of the protocol:
as §1

Another test concerns the target T9, SPDEF (Homo sapiens, UniProt O95238 1-335).
T9 sequence: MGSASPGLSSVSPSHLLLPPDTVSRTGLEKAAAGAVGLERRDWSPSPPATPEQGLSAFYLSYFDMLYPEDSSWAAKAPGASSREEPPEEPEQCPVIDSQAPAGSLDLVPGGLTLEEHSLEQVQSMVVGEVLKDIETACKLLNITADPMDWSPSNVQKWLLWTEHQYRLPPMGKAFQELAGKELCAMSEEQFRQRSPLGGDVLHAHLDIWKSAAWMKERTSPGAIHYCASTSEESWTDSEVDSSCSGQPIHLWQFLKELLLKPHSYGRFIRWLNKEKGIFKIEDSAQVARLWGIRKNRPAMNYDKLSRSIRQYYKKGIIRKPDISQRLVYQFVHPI
Conditions: protein: recombinant; tags: N-terminal GST; dsDNA, one strand shown. Put shortly:
as §1

The target in a further test is T10, ETV7 (Homo sapiens, UniProt Q9Y603 1-341).
T10 sequence: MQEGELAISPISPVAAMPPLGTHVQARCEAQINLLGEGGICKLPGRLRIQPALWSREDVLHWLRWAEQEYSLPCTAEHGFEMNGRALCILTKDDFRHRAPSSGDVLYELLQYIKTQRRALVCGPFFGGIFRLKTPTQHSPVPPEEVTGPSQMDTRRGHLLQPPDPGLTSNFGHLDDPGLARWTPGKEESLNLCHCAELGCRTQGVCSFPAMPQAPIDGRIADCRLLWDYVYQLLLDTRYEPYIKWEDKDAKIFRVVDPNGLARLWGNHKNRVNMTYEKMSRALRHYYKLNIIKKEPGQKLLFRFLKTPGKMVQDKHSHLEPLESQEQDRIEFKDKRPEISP
As to conditions: protein: recombinant; tags: N-terminal GST; dsDNA, one strand shown. A digest of the protocol: as §1

The target in another test is T11, ELF5 (Homo sapiens, UniProt Q9UKW6-2 1-255).
T11 sequence: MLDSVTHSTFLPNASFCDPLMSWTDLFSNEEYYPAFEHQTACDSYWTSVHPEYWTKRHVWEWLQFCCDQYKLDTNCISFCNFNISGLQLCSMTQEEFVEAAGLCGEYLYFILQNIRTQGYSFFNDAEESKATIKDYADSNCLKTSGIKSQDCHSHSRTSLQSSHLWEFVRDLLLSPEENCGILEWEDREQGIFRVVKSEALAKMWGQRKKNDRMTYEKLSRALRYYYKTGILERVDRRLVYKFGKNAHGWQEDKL
Conditions: protein: recombinant; tags: N-terminal GST; dsDNA, one strand shown. Put shortly: as §1

In the next test the target is T12, ETV3 (Homo sapiens, UniProt P41162-2 1-143).
T12 sequence: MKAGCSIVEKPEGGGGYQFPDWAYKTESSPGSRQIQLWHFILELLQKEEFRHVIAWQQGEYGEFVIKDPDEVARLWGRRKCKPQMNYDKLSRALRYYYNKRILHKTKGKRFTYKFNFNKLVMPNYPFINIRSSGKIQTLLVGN
Conditions: protein: recombinant; tags: N-terminal GST; dsDNA, one strand shown. Put shortly: as §1

Another test deals with ETV6 (Homo sapiens, UniProt P41212 1-452). As to conditions: protein: recombinant; tags: N-terminal GST; dsDNA, one strand shown. Put shortly: as §1
Chain of ETV6 (P41212 whole entry): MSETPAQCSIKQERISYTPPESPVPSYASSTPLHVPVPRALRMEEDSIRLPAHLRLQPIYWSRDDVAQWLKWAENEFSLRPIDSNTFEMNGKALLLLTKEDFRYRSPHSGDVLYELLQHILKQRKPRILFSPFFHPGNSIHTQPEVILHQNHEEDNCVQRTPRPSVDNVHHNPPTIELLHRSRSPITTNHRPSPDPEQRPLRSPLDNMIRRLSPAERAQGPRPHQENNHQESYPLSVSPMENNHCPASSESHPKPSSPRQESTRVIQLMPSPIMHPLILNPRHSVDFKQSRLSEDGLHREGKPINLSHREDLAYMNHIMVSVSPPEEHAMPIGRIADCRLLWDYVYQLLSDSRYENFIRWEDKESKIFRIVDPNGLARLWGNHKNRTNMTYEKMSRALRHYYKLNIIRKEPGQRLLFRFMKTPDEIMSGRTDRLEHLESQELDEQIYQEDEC

Chain of ETV1 (P50549 whole entry): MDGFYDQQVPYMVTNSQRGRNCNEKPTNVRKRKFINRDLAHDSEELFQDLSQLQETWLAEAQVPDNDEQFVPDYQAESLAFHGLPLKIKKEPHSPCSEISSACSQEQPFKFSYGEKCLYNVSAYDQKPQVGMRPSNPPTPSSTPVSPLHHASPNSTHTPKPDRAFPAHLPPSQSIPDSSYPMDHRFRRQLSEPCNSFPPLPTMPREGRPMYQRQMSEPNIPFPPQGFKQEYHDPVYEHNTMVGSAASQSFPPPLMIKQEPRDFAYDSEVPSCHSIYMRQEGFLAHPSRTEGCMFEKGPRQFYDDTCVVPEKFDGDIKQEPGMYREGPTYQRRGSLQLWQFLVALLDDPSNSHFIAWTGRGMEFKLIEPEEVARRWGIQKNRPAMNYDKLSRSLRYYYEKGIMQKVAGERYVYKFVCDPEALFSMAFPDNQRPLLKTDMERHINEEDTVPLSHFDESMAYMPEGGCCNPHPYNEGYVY
Chain of ELF4 (Q99607 whole entry): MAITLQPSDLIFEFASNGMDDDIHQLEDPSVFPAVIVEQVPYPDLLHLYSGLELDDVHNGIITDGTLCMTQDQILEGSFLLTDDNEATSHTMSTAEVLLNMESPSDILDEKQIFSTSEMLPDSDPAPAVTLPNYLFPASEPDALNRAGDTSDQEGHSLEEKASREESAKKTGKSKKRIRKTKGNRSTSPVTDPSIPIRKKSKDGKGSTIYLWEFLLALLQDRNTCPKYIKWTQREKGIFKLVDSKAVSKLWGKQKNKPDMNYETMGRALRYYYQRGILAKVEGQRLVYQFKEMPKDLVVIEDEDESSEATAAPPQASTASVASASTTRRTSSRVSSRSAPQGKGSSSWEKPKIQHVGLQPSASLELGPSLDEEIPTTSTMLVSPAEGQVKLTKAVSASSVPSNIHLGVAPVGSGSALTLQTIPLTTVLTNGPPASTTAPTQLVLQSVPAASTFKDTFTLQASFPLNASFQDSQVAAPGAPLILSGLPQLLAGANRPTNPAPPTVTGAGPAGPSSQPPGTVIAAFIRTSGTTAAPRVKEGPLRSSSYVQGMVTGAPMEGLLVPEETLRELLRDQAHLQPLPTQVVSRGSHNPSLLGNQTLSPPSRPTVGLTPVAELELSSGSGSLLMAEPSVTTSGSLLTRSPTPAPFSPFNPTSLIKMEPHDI
Chain of ETV5 (P41161 whole entry): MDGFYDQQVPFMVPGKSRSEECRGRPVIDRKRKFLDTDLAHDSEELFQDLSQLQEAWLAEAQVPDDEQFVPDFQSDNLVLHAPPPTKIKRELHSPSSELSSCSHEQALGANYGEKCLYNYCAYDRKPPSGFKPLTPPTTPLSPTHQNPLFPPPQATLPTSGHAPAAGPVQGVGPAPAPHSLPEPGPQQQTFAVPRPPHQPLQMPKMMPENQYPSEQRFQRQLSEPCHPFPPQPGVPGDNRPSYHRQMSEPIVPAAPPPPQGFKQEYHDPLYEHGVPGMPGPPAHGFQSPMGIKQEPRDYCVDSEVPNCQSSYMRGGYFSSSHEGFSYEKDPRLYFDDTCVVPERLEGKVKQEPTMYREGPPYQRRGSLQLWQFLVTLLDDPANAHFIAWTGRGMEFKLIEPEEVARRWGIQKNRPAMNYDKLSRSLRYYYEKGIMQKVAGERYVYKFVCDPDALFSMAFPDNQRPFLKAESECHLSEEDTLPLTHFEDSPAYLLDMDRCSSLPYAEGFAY
Chain of CRX (O43186 whole entry): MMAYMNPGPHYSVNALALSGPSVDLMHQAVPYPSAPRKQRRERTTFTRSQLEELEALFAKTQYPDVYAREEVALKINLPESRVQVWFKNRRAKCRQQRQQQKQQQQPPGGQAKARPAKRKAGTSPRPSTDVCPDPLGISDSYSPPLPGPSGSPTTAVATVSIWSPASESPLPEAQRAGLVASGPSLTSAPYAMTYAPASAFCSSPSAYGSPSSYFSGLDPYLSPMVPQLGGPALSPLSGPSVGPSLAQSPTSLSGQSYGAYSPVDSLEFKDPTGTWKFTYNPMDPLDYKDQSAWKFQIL
Chain of HSF1 (Q00613 whole entry): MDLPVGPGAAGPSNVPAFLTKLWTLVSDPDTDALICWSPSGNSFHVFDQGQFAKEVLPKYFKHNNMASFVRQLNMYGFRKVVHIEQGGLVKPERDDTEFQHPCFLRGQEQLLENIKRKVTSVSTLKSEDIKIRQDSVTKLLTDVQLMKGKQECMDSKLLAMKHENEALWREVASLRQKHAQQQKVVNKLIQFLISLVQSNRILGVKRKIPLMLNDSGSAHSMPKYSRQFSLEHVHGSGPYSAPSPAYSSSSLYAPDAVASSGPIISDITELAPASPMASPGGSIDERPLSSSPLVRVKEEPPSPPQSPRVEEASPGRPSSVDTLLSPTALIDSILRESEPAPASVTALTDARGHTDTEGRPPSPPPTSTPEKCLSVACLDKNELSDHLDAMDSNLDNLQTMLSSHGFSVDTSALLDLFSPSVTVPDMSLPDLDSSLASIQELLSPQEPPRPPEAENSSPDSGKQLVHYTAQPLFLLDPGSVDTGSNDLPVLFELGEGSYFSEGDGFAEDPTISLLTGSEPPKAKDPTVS

Consider GATTAC, for which the binding signal in the test with FEV is 1.05 fold enrichment (6-mer frequency, TF over GST control); with ETV5 it was 1.06 fold enrichment (6-mer frequency, TF over GST control); with HSF1 it was 2.08 fold enrichment (6-mer frequency, TF over GST control); with SPIC, 1.13 fold enrichment (6-mer frequency, TF over GST control); with ELF4 it was 1.08 fold enrichment (6-mer frequency, TF over GST control); with ELK4, 1.23 fold enrichment (6-mer frequency, TF over GST control). Moreover, the binding signal with ETV2 was 1.1 fold enrichment (6-mer frequency, TF over GST control); with ELF3, 1.04 fold enrichment (6-mer frequency, TF over GST control); with CRX it was 3.27 fold enrichment (6-mer frequency, TF over GST control); with ETV1 it was 1.1 fold enrichment (6-mer frequency, TF over GST control); in the test with ERF it was 1.13 fold enrichment (6-mer frequency, TF over GST control); with ETV3L it was 1.07 fold enrichment (6-mer frequency, TF over GST control). In addition, the binding signal in the test with ETS2 was 1.1 fold enrichment (6-mer frequency, TF over GST control); with SPDEF it was 1.13 fold enrichment (6-mer frequency, TF over GST control); with ETV7, 1.08 fold enrichment (6-mer frequency, TF over GST control); in the test with ELF5, 1.11 fold enrichment (6-mer frequency, TF over GST control); with ETV3, 1.07 fold enrichment (6-mer frequency, TF over GST control); with ETV6 it was 1.13 fold enrichment (6-mer frequency, TF over GST control).
